The subject of the first test is THRa:RXRa (NR concentration 90 nM, RXRa partner concentration 90 nM). The experiment in a line: PBM binding z-score (relative to random genomic background probes); higher = stronger binding; sequences stand for … in GC…GCGATTGACAGCGTAGAATGAAGG
The gist of the method: (§1)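 Random background probes are the reference for binding z-scores. These scores derive from regression-normalized fluorescence on custom Agilent 4×180K protein-binding microarrays incubated 1 h with ligand-free nuclear receptor dimers. Binding was detected with antibodies against each partner (one per run).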
For CCGAGTAGGTTACGAGCGGGCATTCAGTGCGAAT, the PBM binding z-score stood at 1.23.

Turning to CCGAGTAGGTTACGAGGGGGCATTAAGTGCGAAT, the PBM binding z-score was 3.52.

ATATGTAGGCTAGGGTCATTCAGAAAGTAGGGAA returned a PBM binding z-score of 3.74.

CTCGAAAGGTCGGTTGAGGTCAGTATACGGATAA showed a PBM binding z-score of 5.26.

Sequence CGAACTAGGTCACCAGGACAGTCAAGAGGTTGGA displayed a PBM binding z-score of 3.46.

TCATATAGGTGAAAGGTGAAAGTCGGTGTGGTAA returned a PBM binding z-score of 2.15.

On to ATATGTAGCTTAAGGGTCATTCAGGTTGGTTCGC, for which the PBM binding z-score was 3.27.

GCTGCTAGGTCAGGTTGGTCAGCTAACGGGTACG displayed a PBM binding z-score of 1.84.

Take ATACGTAGGTTACATCCGGGTCATTCAGGCTATG: the PBM binding z-score came out at 3.81.

The sequence CTATGTAGGTTAAGGAGGTCATTCAGTTTGAAAG showed a PBM binding z-score of 3.68.

Turning to CTATGAAGGTTAAGGGGGTCATTCAGTTTGAAAG, the PBM binding z-score was determined as 3.97.

The sequence CGAACTAGGTCACCCGGACAGTGAAGAGGTTGGA displayed a PBM binding z-score of 2.98.

Take TAGCCTAGGTCATAGGCCAGTATACCACGCGAAC: the PBM binding z-score amounted to 2.65.

In the case of TCGAGTAGGTTACGGGGGCGTTCAGGGATGAAGA, the PBM binding z-score was determined as 3.24.

The sequence CGAACTAGGTCAAATGACAGTGAAAGGCGACGTA had a PBM binding z-score of 2.6.

For the sequence ATATGGAGGTTAAGGGTCATTCAGGTTGGTTCGC, the PBM binding z-score is 3.96.

In turn, CCTACTGGGCCAAGCTCATTGATCAGTCAAAGCA returned a PBM binding z-score of -0.704.

AGTCAAAGTTCATCAAGGTAACGTAAGATATGCT returned a PBM binding z-score of 3.8.

ACAGACAGGTGAGTGAAGGTCACTCAGCTGGACG returned a PBM binding z-score of 3.41.

Consider TCGAGTAGGTTACGGGGGCCTTCAGGGATGAAGA, for which the PBM binding z-score is 1.95.

Regarding CAAACTAGGTCACCGGAAAGTCAAAGTCCGCATG, the PBM binding z-score came to 3.54.

For the sequence CGAACTAGGTCAACAGGACAGTGAAGAGGTTGGA, the PBM binding z-score turned out to be 2.81.

CGAACTAGATCACCAGGACAGTGAAGAGGTTGGA had a PBM binding z-score of 0.901.

As to CCGAGTAGGTTACGAGGGGACATTCAGTGCGAAT, the PBM binding z-score came to 4.11.

For CTGAGTAGGTTACGAGGGGGCATTCAGTGCGAAT, the PBM binding z-score was 3.67.

ATATGTAGGTTAGGGTGATTCAGAAAGTAGGGAA showed a PBM binding z-score of 2.

On to CCTAGTGGGCCAAAGGTCATTGATTCCAATGCTC, for which the PBM binding z-score was found to be 3.22.

Turning to CTATGTAGGTTAAGGGGGTCATCCAGTTTGAAAG, the PBM binding z-score came out at 3.97.

Regarding CTCCAAAGGTCGGTTGAGGTGAGTATACGGATAA, the PBM binding z-score came to 5.

TCGAGTAGGTTACGGGGGCATTCATGGATGAAGA had a PBM binding z-score of 2.63.

In turn, CACACTAGGTCAAAGGTCAAAGTCGAGCCAACCA came in with a PBM binding z-score of 4.85.

Turning to CCGAGTAGGTTACGAGGGGGCATTCTGTGCGAAT, the PBM binding z-score is 3.55.

In turn, CCTAGTGGGTCAGGAGGTCACACACCGGATATGA yielded a PBM binding z-score of 3.73.

The sequence CCTAGCAGGCCACGGTCACTCAAGCATTTCGCTT displayed a PBM binding z-score of 0.45.

With ATCTCTAGGTCAAAGTTCAGTGAATCCCGAGGAT, the PBM binding z-score was determined as 3.76.

On to ACTCGGAGGACAAAGGTGAGAGCTACGCCAGTGA, for which the PBM binding z-score is 1.68.

ATATGAAGGTTATCGGGTCATTCAGTTTGCGCAT: the PBM binding z-score was found to be 3.38.

With GGAACGGGGGCATTCGAGTTGATAGCATGGCGAT, the PBM binding z-score amounted to 4.15.

Sequence CCTAGTTGGTCAGGAGGTCACATACCGGATATGA displayed a PBM binding z-score of 3.32.

Another test deals with THRa homodimer (NR concentration 90 nM). The description is as above. In short, it runs like this:
as §1
Sequence CCGAGTAGGTTACGAGCGGGCATTCAGTGCGAAT displayed a PBM binding z-score of -0.803.

Take CCGAGTAGGTTACGAGGGGGCATTAAGTGCGAAT: the PBM binding z-score is 0.655.

On to ATATGTAGGCTAGGGTCATTCAGAAAGTAGGGAA, for which the PBM binding z-score came to 2.36.

Regarding CTCGAAAGGTCGGTTGAGGTCAGTATACGGATAA, the PBM binding z-score amounted to 3.23.

Sequence CGAACTAGGTCACCAGGACAGTCAAGAGGTTGGA displayed a PBM binding z-score of 1.89.

Regarding TCATATAGGTGAAAGGTGAAAGTCGGTGTGGTAA, the PBM binding z-score is 0.384.

ATATGTAGCTTAAGGGTCATTCAGGTTGGTTCGC showed a PBM binding z-score of 1.02.

In turn, GCTGCTAGGTCAGGTTGGTCAGCTAACGGGTACG registered a PBM binding z-score of 0.48.

As to ATACGTAGGTTACATCCGGGTCATTCAGGCTATG, the PBM binding z-score stood at 2.5.

In turn, CTATGTAGGTTAAGGAGGTCATTCAGTTTGAAAG displayed a PBM binding z-score of 1.59.

CTATGAAGGTTAAGGGGGTCATTCAGTTTGAAAG registered a PBM binding z-score of 2.22.

The sequence CGAACTAGGTCACCCGGACAGTGAAGAGGTTGGA registered a PBM binding z-score of 1.47.

TAGCCTAGGTCATAGGCCAGTATACCACGCGAAC registered a PBM binding z-score of 0.622.

With TCGAGTAGGTTACGGGGGCGTTCAGGGATGAAGA, the PBM binding z-score was 1.34.

Consider CGAACTAGGTCAAATGACAGTGAAAGGCGACGTA, for which the PBM binding z-score worked out at 0.29.

With ATATGGAGGTTAAGGGTCATTCAGGTTGGTTCGC, the PBM binding z-score was 2.38.

CCTACTGGGCCAAGCTCATTGATCAGTCAAAGCA had a PBM binding z-score of -0.701.

Sequence AGTCAAAGTTCATCAAGGTAACGTAAGATATGCT displayed a PBM binding z-score of 1.23.

As for ACAGACAGGTGAGTGAAGGTCACTCAGCTGGACG, the PBM binding z-score amounted to 0.198.

The sequence TCGAGTAGGTTACGGGGGCCTTCAGGGATGAAGA yielded a PBM binding z-score of 0.405.

CAAACTAGGTCACCGGAAAGTCAAAGTCCGCATG: the PBM binding z-score turned out to be 1.8.

For CGAACTAGGTCAACAGGACAGTGAAGAGGTTGGA, the PBM binding z-score came out at 0.737.

With CGAACTAGATCACCAGGACAGTGAAGAGGTTGGA, the PBM binding z-score is 0.52.

CCGAGTAGGTTACGAGGGGACATTCAGTGCGAAT: the PBM binding z-score was determined as 0.165.

As for CTGAGTAGGTTACGAGGGGGCATTCAGTGCGAAT, the PBM binding z-score came to 0.778.

The sequence ATATGTAGGTTAGGGTGATTCAGAAAGTAGGGAA yielded a PBM binding z-score of 1.65.

CCTAGTGGGCCAAAGGTCATTGATTCCAATGCTC: the PBM binding z-score is 0.756.

CTATGTAGGTTAAGGGGGTCATCCAGTTTGAAAG gave a PBM binding z-score of 1.94.

Sequence CTCCAAAGGTCGGTTGAGGTGAGTATACGGATAA came in with a PBM binding z-score of 1.56.

Sequence TCGAGTAGGTTACGGGGGCATTCATGGATGAAGA returned a PBM binding z-score of 1.13.

Regarding CACACTAGGTCAAAGGTCAAAGTCGAGCCAACCA, the PBM binding z-score was found to be 2.4.

The sequence CCGAGTAGGTTACGAGGGGGCATTCTGTGCGAAT displayed a PBM binding z-score of 0.547.

As to CCTAGTGGGTCAGGAGGTCACACACCGGATATGA, the PBM binding z-score was 2.04.

Sequence CCTAGCAGGCCACGGTCACTCAAGCATTTCGCTT came in with a PBM binding z-score of 0.288.

ATCTCTAGGTCAAAGTTCAGTGAATCCCGAGGAT came in with a PBM binding z-score of 1.76.

For the sequence ACTCGGAGGACAAAGGTGAGAGCTACGCCAGTGA, the PBM binding z-score is 0.221.

As to ATATGAAGGTTATCGGGTCATTCAGTTTGCGCAT, the PBM binding z-score was found to be 2.69.

Sequence GGAACGGGGGCATTCGAGTTGATAGCATGGCGAT registered a PBM binding z-score of 1.09.

Turning to CCTAGTTGGTCAGGAGGTCACATACCGGATATGA, the PBM binding z-score was 2.13.

For the origin of these results see the supplement of paper PMC6555819.
